ST2 inh – blocks human ST2 binding to IL-33 | inhibition, % for hits at 17 µM | Q01638 | AlphaLISA ST2-Fc/biotin-IL-33 interaction, 1 h | hit rate 2.3% among 78,000; in the data active means inhibition above about 30%
Target sequence (Q01638 whole entry, looked up): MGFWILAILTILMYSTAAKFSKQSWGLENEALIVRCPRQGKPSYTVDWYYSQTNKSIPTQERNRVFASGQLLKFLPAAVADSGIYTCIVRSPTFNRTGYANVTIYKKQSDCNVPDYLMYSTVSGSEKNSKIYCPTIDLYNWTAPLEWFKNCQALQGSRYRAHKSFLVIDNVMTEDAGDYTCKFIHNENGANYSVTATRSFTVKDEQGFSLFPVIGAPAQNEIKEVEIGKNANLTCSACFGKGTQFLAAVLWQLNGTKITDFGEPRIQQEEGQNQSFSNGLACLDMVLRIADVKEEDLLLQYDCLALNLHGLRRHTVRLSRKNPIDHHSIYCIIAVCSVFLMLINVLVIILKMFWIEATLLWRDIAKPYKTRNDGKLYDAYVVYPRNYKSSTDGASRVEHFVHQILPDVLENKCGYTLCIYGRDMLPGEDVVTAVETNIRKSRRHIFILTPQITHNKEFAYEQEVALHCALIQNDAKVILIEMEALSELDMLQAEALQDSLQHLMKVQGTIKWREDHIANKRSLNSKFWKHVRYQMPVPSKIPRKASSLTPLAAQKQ
* marks the source's active call; other numbers are inactive results; ! = not confirmed by another sample. The sample as a whole holds a higher share of hits than the screen did.

Screening Cc1nnc([C@H]2CCN(C(=O)c3ccc(F)cc3)C2)o1 returned ST2 inh inactive.
For CCC(C)NC(=O)C1(C)CCC(=O)N1Cc1cccc(OC)c1 (stereo not drawn) the results were ST2 inh inactive.
Screening O=C(Cc1c(C(=O)O)[nH]c2ccc(Cl)cc12)NCc1cccs1 returned ST2 inh inactive.
Cc1cc(C2CCCN2Cc2cccc(C(=O)Nc3cccnc3)c2)no1 (stereo not drawn) was read as ST2 inh inactive.
COc1ccccc1-n1c(SCC(=O)Nc2ccccc2)nc2c(c1=O)SCC2 was read as ST2 inh 35%*!.
`O=C(Nc1nc(-c2cc3ccccc3oc2=O)cs1)c1cc(=O)c2ccccc2o1` gave ST2 inh inactive.
O=C(CCCn1c(=O)c2sccc2n(Cc2ccc(F)cc2)c1=O)NCc1ccco1 was read as ST2 inh 30%*!.
For O=C(O)c1ccccc1NC(=O)C1CC1 the results were ST2 inh inactive.
For CCc1nc(C)cn1S(=O)(=O)c1ccc(C(C)C)cc1 the results were ST2 inh inactive.
`CCCC(=O)Nc1cccc(OCc2cc(=O)n3ccc(C)cc3n2)c1` gave ST2 inh inactive.
Screening CC1CCCC(N(C)C(=O)C2CCC(CNS(=O)(=O)c3cccc4nsnc34)CC2)C1C (stereo not drawn) returned ST2 inh inactive.
Screening CC1(C)CC(=O)C2=C(C1)Nc1nc(SCc3ccccc3)nn1C2c1ccc(O)cc1 (stereo not drawn) returned ST2 inh inactive.
COc1ccc(C2CC(C3C(=O)c4ccccc4C3=O)=NN2)cc1 (stereo not drawn) was read as ST2 inh 36%*.
For O=C1CN(C(=O)c2nn(Cc3ccccc3)c3c2CN(C(=O)CCc2cccs2)CC3)CCN1 the results were ST2 inh inactive.
O=C(CN1N=NC2C(=O)N(c3ccccc3)C(=O)C21)Nc1cccc(F)c1 (stereo not drawn) was read as ST2 inh inactive.
O=C(CSc1nc2ccccc2s1)Nc1ccccc1 was read as ST2 inh inactive.
`COc1ccc(NC(=O)c2cn(C)c(=O)c3c2c2ccccc2n3C)c(OC)c1` gave ST2 inh inactive.
CN(C)CCNc1ccc(Cl)cc1[N+](=O)[O-] was read as ST2 inh inactive.
Screening COc1ccc(N2CCCS2(=O)=O)cc1NC(=O)c1cccc(Br)c1 returned ST2 inh inactive.
COc1ccc(C(=O)Nc2ccccc2F)cc1 was read as ST2 inh inactive.
For N#CCc1nc(-c2ccc(-c3ccccc3)cc2)cs1 the results were ST2 inh inactive.
COc1ccccc1C1C(C(=O)OCCC(C)C)=C(C)Nc2nnnn21 (stereo not drawn) was read as ST2 inh inactive.
For O=C(c1ccc(N2CCSCC2)nc1)N1CCC(N2CCOCC2)CC1 the results were ST2 inh inactive.
CCOc1ccc(C2Nc3cccc4cccc(c34)N2)cc1 was read as ST2 inh 36%*.

Compound activity (PubChem BioAssay)
